tested on: not listed separately; assay: probe aNOTCH2 binding on compound microarray – biochemical, small-molecule microarray, 635/667 nm fluorescence, primary screen (AID 1121); conditions: higher = more signal;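 further: score merges feature fluorescence read at 667 nm with its signal to noise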

Question: With `CCOC(=O)C[C@H]1[C@H](OC(=O)c2ccccc2-c2ccccc2)[C@@H](NC(=O)c2ccc3ccccc3n2)c2cc(OCCCO)ccc2N1C(=O)Cc1ccc(OC)cc1` as the compound, how does the composite z-score read?
Answer: The composite z-score was -0.106.

Question: For `CCOc1cc(C(O)C2C=CC3C(=O)NC(=O)C3N2Nc2ccc(Cl)cc2Cl)ccc1O` (configuration not stated), which composite z-score is on record?
Answer: Its composite z-score is -0.0601.

Question: For `Cc1ccc(NN2C(C(O)c3c(F)cccc3Cl)C=CC3C(=O)N(C4CCCCC4)C(=O)C32)cc1` (configuration not stated), which composite z-score is on record?
Answer: Its composite z-score is 0.174.

Question: Which composite z-score does the source give for `CCOC(=O)C[C@H]1[C@H](OC(=O)c2ccc(-c3ccccc3)cc2)[C@@H](NC(=O)CC(C)C)c2cc(OCCCO)ccc2N1C(=O)c1ccc2ccccc2n1` here?
Answer: The composite z-score was -0.161.

Question: With `COC(=O)[C@@]1(Cc2ccccc2)[C@H]2c3cc(C(=O)N4CCCC4)n(CCc4ccccn4)c3C[C@H]2CN1C(=O)c1ccccc1` as the compound, how does the composite z-score read?
Answer: Its composite z-score is 0.133.

Question: Which composite z-score does the source give for `Cc1ccc(S[C@]2(C(=O)NC(C)C)CC(=O)N(Cc3cc(C(F)(F)F)cc(C(F)(F)F)c3)[C@@H]2c2ccc(CO)cc2)cc1` here?
Answer: Its composite z-score is -0.126.

biological target: Carbonic anhydrase 2 (Homo sapiens) (UniProt P00918); assay: compounds binding carbonic anhydrase 2 – biochemical, small-molecule microarray, Alexa647-labelled CAII, profiling panel (AID 1122); conditions: CAII-A647 binding fluorescence, higher = more signal

Question: Which composite z-score does the source give for `CC(C)[Si]1(C(C)C)OCc2cc(C3CC3)nc(-c3ccc(Oc4ccccc4)cc3)c21` here?
Answer: The composite z-score was -0.204.

Question: Which composite z-score does the source give for `O=C1NC(=O)C2C1C=CC(C(O)c1ccco1)N2Nc1ccc(Cl)cc1Cl` (configuration not stated) here?
Answer: Its composite z-score is 0.794.

Question: With `Cc1ccc(N2C(=O)c3ccccc3[C@@H](C(=O)NCCCN(C)C)[C@@H]2c2ccc(CO)cc2)nc1` as the compound, how does the composite z-score read?
Answer: Its composite z-score is -0.0786.

Question: Which composite z-score does the source give for `CCCCCCc1nc(Cc2cc(OC)c(OC)c(OC)c2)cc2c1[Si](C(C)C)(C(C)C)OC2` here?
Answer: Its composite z-score is -0.0134.

Question: Which composite z-score does the source give for `CCOC(=O)C1=C[C@@H](C(C)(C)C)N(S(=O)(=O)c2ccc(C)cc2)[C@H]1c1cccc2ccccc12` here?
Answer: The composite z-score was 0.312.

Question: Which composite z-score does the source give for `COc1cc2c(cc1O)C(c1cccs1)N(Cc1cc3c(cc1Br)OCO3)CC2` (configuration not stated) here?
Answer: Its composite z-score is 0.723.

Question: For `C=CCNC(=O)[C@@H]1[C@H]2C(=O)O[C@H](c3ccccc3)[C@H](c3ccccc3)N2[C@H](c2ccccc2OCCO)[C@@]12C(=O)Nc1ccc(C#CCC(C(=O)OC)C(=O)OC)cc12`, which composite z-score is on record?
Answer: Its composite z-score is 0.648.

Question: With `C=CCN1C(=O)[C@]2(CCS(=O)(=O)c3ccccc3)N=C(c3ccc(OCCCO)cc3)O[C@@H]2c2ccccc21` as the compound, how does the composite z-score read?
Answer: Its composite z-score is 0.594.

Question: Which composite z-score does the source give for `CC(c1ccccc1)C(O)C1C=CC2C(=O)N(C)C(=O)C2N1Nc1ccccc1` (configuration not stated) here?
Answer: The composite z-score was 0.601.

Question: For `N#Cc1ccc(NN2C(C(O)c3ccc(Br)cc3)C=CC3C(=O)N(c4ccccc4)C(=O)C32)cc1` (configuration not stated), which composite z-score is on record?
Answer: Its composite z-score is 0.721.

Question: Which composite z-score does the source give for `COc1ccc([Si](C)(C)[C@@H]2[C@@H](CCO)O[C@]3(C(=O)N(Cc4cccc(NC(=O)[C@H](C)O)c4)c4ccccc43)[C@H]2C)cc1` here?
Answer: Its composite z-score is 0.51.

Question: For `CCCCC(CC)C(O)C1C=CC2C(=O)N(C)C(=O)C2N1Nc1ccccc1` (configuration not stated), which composite z-score is on record?
Answer: The composite z-score was 0.655.

Question: Which composite z-score does the source give for `COCCOC(=O)N1C(=O)[C@@]2(c3cc(C#CCCO)ccc31)[C@H](c1ccc(OCCO)cc1)N1[C@H](c3ccccc3)[C@H](c3ccccc3)OC(=O)[C@H]1[C@@H]2C(=O)Nc1nc2ccccc2s1` here?
Answer: Its composite z-score is 0.406.

Question: With `[N-]=[N+]=NCc1ccccc1[C@@H]1OC(c2ccc(OCCCO)cc2)=N[C@]1(CCS(=O)(=O)c1ccccc1)C(=O)O` as the compound, how does the composite z-score read?
Answer: The composite z-score was 0.786.

Question: With `O=C1C[C@]2(c3ccc([N+](=O)[O-])cc3)C(=O)N(C3CC3)c3cc(CO)ccc3[C@H]2N1CC12CC3CC(CC(C3)C1)C2` as the compound, how does the composite z-score read?
Answer: Its composite z-score is 0.76.

Question: Which composite z-score does the source give for `CCCC[C@@H]1C[C@H]1[C@@H](NC(=O)c1cccs1)c1ccccc1C(F)(F)F` here?
Answer: Its composite z-score is 0.431.

Question: Which composite z-score does the source give for `O=C(Cc1ccccc1)[C@H]1C2C=CCCC(c3ccccc3)=C2CN1Cc1ccccc1` (some centres not stated) here?
Answer: The composite z-score was -0.302.

Question: Which composite z-score does the source give for `COC(=O)[C@]1(CCS(=O)(=O)c2ccccc2)N=C(c2ccc(OCCCO)cc2)O[C@@H]1c1ccccc1N=[N+]=[N-]` here?
Answer: The composite z-score was 0.78.

Question: Which composite z-score does the source give for `COCCOC(=O)N1C(=O)[C@@]2(c3cc(C#CC4=CCCCC4)ccc31)[C@H](c1ccccc1OCCO)N1[C@H](c3ccccc3)[C@H](c3ccccc3)OC(=O)[C@H]1[C@@H]2C(=O)N1CCN(c2ncccn2)CC1` here?
Answer: Its composite z-score is 0.214.

Question: For `CN(C)C(=O)[C@@]1(Cc2ccccc2)N=C(c2ccc(OCCCO)cc2)O[C@H]1c1ccccc1`, which composite z-score is on record?
Answer: The composite z-score was 0.617.

Question: Which composite z-score does the source give for `COc1ccc(C#Cc2ccc3c(c2)[C@]2(C(=O)N3)[C@H](C(=O)O)[C@H]3C(=O)O[C@H](c4ccccc4)[C@H](c4ccccc4)N3[C@@H]2c2ccc(O)cc2)cc1` here?
Answer: The composite z-score was 0.659.

Question: Which composite z-score does the source give for `CCCCC[C@H]1OC[C@@]23C=C(Br)[C@@H](CC12)[C@@]1(CO1)C3=O` (some centres not stated) here?
Answer: Its composite z-score is -0.174.

Question: For `CC1CC/C=C\[C@H]2OC34C=CCN(c5ccc(Cl)cc5)C(=O)[C@H]3N(C(C)CO)C(=O)[C@]4(C)C2C(=O)O1` (some centres not stated), which composite z-score is on record?
Answer: The composite z-score was 0.768.

Question: With `COc1cc2c(cc1O)C(C1CC1)N(Cc1cccc(OC(F)(F)F)c1)CC2` (configuration not stated) as the compound, how does the composite z-score read?
Answer: Its composite z-score is 0.814.

Question: Which composite z-score does the source give for `COc1cc(C(O)C2C=CC3C(=O)N(C)C(=O)C3N2Nc2ccccc2)cc(OC)c1OC` (configuration not stated) here?
Answer: Its composite z-score is 0.818.

Question: With `[N-]=[N+]=NCc1ccccc1[C@H]1OC(c2ccc(OCCCO)cc2)=N[C@@]1(Cc1ccccc1N=[N+]=[N-])C(=O)NCC(O)CO` (some centres not stated) as the compound, how does the composite z-score read?
Answer: The composite z-score was 0.7.

Question: Which composite z-score does the source give for `COC(=O)[C@@]1(Cc2ccc(OC)cc2)[C@H]2c3cc(C(=O)N(C)C)n(Cc4ccc(OC(F)(F)F)cc4)c3C[C@H]2CN1C(=O)c1ccccc1` here?
Answer: Its composite z-score is 0.822.

Question: For `C=C(/C(=C/C[C@H](OC(C)=O)c1ccc(CO)o1)c1cnc2ccccc2c1)C(C)C`, which composite z-score is on record?
Answer: The composite z-score was 0.945.

Question: For `Cc1ccc(S[C@]2(C(=O)NCc3ccccc3)CC(=O)N(C3CCCCC3)[C@@H]2c2ccc(CO)cc2I)cc1`, which composite z-score is on record?
Answer: The composite z-score was 0.459.

Question: For `COc1ccc([Si](C)(C)[C@@H]2[C@@H](CC(=O)N3Cc4ccccc4C[C@H]3CO)O[C@]3(C(=O)N(Cc4ccc(N5C(=O)c6cccc7cccc5c67)cc4)c4ccccc43)[C@H]2C)cc1`, which composite z-score is on record?
Answer: Its composite z-score is 0.351.

Question: With `CCOC(=O)C[C@H]1[C@H](OC(=O)c2ccccc2-c2ccccc2)[C@@H](NC(=O)c2ccc3ccccc3n2)c2cc(OCCCO)ccc2N1C(=O)Cc1ccc(OC)cc1` as the compound, how does the composite z-score read?
Answer: The composite z-score was 0.105.

Question: For `CCOc1cc(C(O)C2C=CC3C(=O)NC(=O)C3N2Nc2ccc(Cl)cc2Cl)ccc1O` (configuration not stated), which composite z-score is on record?
Answer: The composite z-score was 0.797.

Question: For `Cc1ccc(NN2C(C(O)c3c(F)cccc3Cl)C=CC3C(=O)N(C4CCCCC4)C(=O)C32)cc1` (configuration not stated), which composite z-score is on record?
Answer: The composite z-score was 0.489.

Question: For `CCOC(=O)C[C@H]1[C@H](OC(=O)c2ccc(-c3ccccc3)cc2)[C@@H](NC(=O)CC(C)C)c2cc(OCCCO)ccc2N1C(=O)c1ccc2ccccc2n1`, which composite z-score is on record?
Answer: Its composite z-score is 0.0808.

Question: For `COC(=O)[C@@]1(Cc2ccccc2)[C@H]2c3cc(C(=O)N4CCCC4)n(CCc4ccccn4)c3C[C@H]2CN1C(=O)c1ccccc1`, which composite z-score is on record?
Answer: Its composite z-score is 0.88.

Question: Which composite z-score does the source give for `Cc1ccc(S[C@]2(C(=O)NC(C)C)CC(=O)N(Cc3cc(C(F)(F)F)cc(C(F)(F)F)c3)[C@@H]2c2ccc(CO)cc2)cc1` here?
Answer: Its composite z-score is 0.241.
